# Assay results reported in PMC4336329 (PLoS ONE, 2015).
# In all, about 310,000 compounds went through this assay and about 14,000 (4.5%) showed an effect of 50% or more. The effect is printed as a negative number. This excerpt belongs to a sample that is enriched for strong results.
# Biological target: human ether-à-go-go-related gene (hERG) potassium channel (human, UniProt Q12809)
# Test: primary screen, population patch clamp on CHO cells stably expressing hERG; higher = less effect of the substance
# 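Further: peak tail current of the secondary pulse compared with the same well before compound.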
# Chain of human ether-à-go-go-related gene (hERG) potassium channel (Q12809 whole entry, looked up): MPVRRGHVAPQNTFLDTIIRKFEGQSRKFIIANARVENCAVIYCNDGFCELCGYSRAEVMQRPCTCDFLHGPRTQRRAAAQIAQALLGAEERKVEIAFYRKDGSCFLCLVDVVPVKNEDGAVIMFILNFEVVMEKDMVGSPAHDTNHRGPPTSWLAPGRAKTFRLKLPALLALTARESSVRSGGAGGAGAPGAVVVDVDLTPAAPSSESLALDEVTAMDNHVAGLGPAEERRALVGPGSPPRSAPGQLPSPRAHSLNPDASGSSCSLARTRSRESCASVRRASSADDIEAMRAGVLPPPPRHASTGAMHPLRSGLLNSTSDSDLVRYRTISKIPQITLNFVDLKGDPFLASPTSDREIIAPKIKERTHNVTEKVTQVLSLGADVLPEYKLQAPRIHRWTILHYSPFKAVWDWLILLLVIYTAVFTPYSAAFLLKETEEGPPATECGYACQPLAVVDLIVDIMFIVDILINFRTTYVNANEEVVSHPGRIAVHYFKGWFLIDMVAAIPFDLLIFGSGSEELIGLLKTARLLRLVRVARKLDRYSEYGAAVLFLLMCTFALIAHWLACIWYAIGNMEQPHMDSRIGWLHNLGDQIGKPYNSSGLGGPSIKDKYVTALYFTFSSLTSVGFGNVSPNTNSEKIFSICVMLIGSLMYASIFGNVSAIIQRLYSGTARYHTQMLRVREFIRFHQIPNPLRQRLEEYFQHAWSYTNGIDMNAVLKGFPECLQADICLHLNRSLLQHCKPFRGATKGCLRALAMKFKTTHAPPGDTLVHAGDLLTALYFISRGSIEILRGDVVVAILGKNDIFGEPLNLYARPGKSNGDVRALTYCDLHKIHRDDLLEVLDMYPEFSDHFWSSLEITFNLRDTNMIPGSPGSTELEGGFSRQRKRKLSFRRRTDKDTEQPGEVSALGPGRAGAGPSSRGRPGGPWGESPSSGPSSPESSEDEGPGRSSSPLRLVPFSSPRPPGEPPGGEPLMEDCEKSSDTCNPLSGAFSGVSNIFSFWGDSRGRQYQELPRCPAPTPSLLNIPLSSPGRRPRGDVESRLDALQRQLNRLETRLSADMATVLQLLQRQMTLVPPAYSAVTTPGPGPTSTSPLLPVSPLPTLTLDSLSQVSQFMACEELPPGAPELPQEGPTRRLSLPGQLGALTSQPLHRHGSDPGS
row,Compound,"hERG current change (%, negative = inhibition) at 10uM [%]"
1,O=C(CN(Cc1ccco1)C(=O)c1ccc(F)cc1F)Nc1ccccc1C(F)(F)F,-21.5
2,CC#CC(=O)NC1CCCN(C2Cc3ccccc3C2)C1 (stereo not drawn),-18.7
3,CCn1c(=O)c(C(=O)NNS(=O)(=O)c2ccc(NC(=O)OC)cc2)c(O)c2ccccc21,-56.3
4,CN1CCN(CC(O)Cn2c3ccccc3c3ccccc32)CC1.O=C(O)C(=O)O (stereo not drawn),3.46
5,CCS(=O)(=O)NCC(c1cccnc1)N1CCN(c2ccccc2OC)CC1 (stereo not drawn),0.421
6,O=C(Nc1ccccc1)N1CCN(CCc2ccccc2)CC1,-14.5
7,O=C(CN1C(=O)CSc2ccc(S(=O)(=O)N3CCOCC3)cc21)NCCCN1CCCCC1,18
8,CCOc1cccc(SCc2noc(C(=O)NCC3CCCO3)c2C(=O)O)c1 (stereo not drawn),32.2
9,Cc1c(C(=O)NC2=NCCS2)oc2ccccc12,-25.4
10,CCOC(=O)Cc1cc(OC)c(OC)cc1Cc1cc(OC)c(OC)cc1CC(=O)OCC,9.74
11,CCc1ccc(C(=O)NC(=S)NCc2cccnc2)cc1,-40.7
12,CCOc1ccc(S(=O)(=O)NCCC(=O)NCCc2ccc(C(C)C)cc2)cc1,3.89
13,CCOC(=O)N1CCN(C(=O)c2nc3ccccc3s2)CC1,-0.815
14,Cc1cc(C)cc(OCC(O)CN2CCN(C(=O)c3ccco3)CC2)c1 (stereo not drawn),-43.7
15,Nc1nc(CN2CCN(c3ccccn3)CC2)nc(Nc2ccc(Cl)cc2)n1,-74.8
16,CCOc1ccc(C(=O)OCC(=O)NCCNC(=O)COC(=O)c2ccc(OCC)cc2)cc1,13.8
17,O=C(Nc1ccc(N2CCOCC2)cc1N1CCOCC1)c1ccc([N+](=O)[O-])cc1,2.51
18,CCCC1=[N+](CC(C)=O)CCn2c(C)ccc21.[Br-],20.1
19,Cc1ccc(S(=O)(=O)Nc2cc(C(=O)N3CCOCC3)ccc2N2CCCCC2)cc1,-20.5
20,CC(C)Sc1nc2c(cnn2-c2ccc(Cl)cc2)c(=O)[nH]1,26.2
21,Nc1nnc(Cc2cccc(Br)c2)s1,3.51
22,CC(C)Cc1cc(CN2CCCC(CO)(Cc3cccc(Cl)c3)C2)[nH]n1 (stereo not drawn),-52.5

row,Compound,"hERG current change (%, negative = inhibition) at 10uM [%]"
1,Cc1ccc2c(CN3CCN(S(=O)(=O)c4ccccc4C(F)(F)F)CC3)cc(=O)oc2c1C,-5.49
2,COc1cccc(-c2ccc(NC(=O)C3CCCN(Cc4cnn(C)c4C)C3)cc2)c1 (stereo not drawn),0.939
3,Cc1ccccc1-n1c(SCC(=O)NCc2cccs2)nc2ccccc2c1=O,-17.4
4,O=C(CSc1ccc2nnc(-c3cccc(F)c3)n2n1)NCc1ccco1,-65.5
5,CC1N(C)c2cc(NC(=O)c3ccco3)c(P(=O)(Nc3ccc([N+](=O)[O-])cc3)N3CCOCC3)cc2C1(C)C (stereo not drawn),-56
6,Cc1ccc(-c2nn3c(C)nnc3s2)cc1NC(=O)COc1ccc(Cl)cc1,-70.6
7,CCCCCCCNC(=O)CN1C(=O)CSc2ccc(S(=O)(=O)N3CCOCC3)cc21,-17.7
8,CC(C)c1nnc(NC(=O)CCS(=O)(=O)c2ccccc2)s1,19.5
9,COCC(=O)NC1CC(C)(C)Cc2c1cnn2-c1ccc(F)cc1 (stereo not drawn),-64.9
10,COc1ccc(S(=O)(=O)N[C@@H](Cc2ccccc2)C(=O)N2CC[C@@]3(O)CCCC[C@H]3C2)cc1,-14.9
11,Cc1ccc(C(=O)c2ccccc2C(=O)O)c(O)c1,1.4
12,O=C(NC(=S)Nc1ccccn1)c1ccc([N+](=O)[O-])cc1,-11.9
13,CCc1ccc(NC(=O)CSc2nnnn2-c2cccnc2)cc1,-15.4
14,COc1cc2c(cc1OC)CN(C(=O)c1cc(C3CC3)nn1-c1ccccc1)CC2,-56.2
15,COc1ccc(CCNC(=O)c2ccc(-c3ccc([N+](=O)[O-])cc3Cl)o2)cc1,4.64
16,O=C1CC(N2CCSCC2)C(=O)N1c1cccc(Br)c1 (stereo not drawn),-3.54
17,Cn1nc(-c2ccc(Cl)cc2)c2cc(C(=O)NCCCN3CCCC3)sc21,-59.5
18,N#CC1=C(Nc2ccccc2)SC=C(c2ccc(F)cc2)N=C1N1CCOCC1,-10.8
19,O=C(NCc1cccnc1)c1sc2cc(Cl)ccc2c1Cl,-55.4
20,COc1cc(C=O)ccc1OCCCOc1ccc([N+](=O)[O-])cc1,-10.8
21,CC(C)OC(=O)/C(=C/c1ccc2c(c1)c1ccccc1n2C)NC(=O)c1ccccc1,-1.72
22,O=C(Nc1scc(-c2ccccc2)c1C(=O)O)c1ccco1,-0.991

row,Compound,"hERG current change (%, negative = inhibition) at 10uM [%]"
1,CCCc1nnc(SCC(=O)Nc2ccc(OCC)cc2)n1N,-3.79
2,Cc1ccc(-c2nnc(SCC#CCOC(=O)c3ccco3)o2)cc1,-6.36
3,COc1ccccc1-n1cnnc1SC1CCOC1=O (stereo not drawn),4.66
4,COc1ccc(N(CC(=O)Nc2cc(C)on2)S(=O)(=O)c2ccc(Cl)cc2)cc1,9.89
5,O=[N+]([O-])c1ccc(N2CCN(C(=S)NCc3ccc(Cl)cc3)CC2)cc1,-8.05
6,CC1CCCN(CCOCCOc2ccccc2-c2ccccc2)C1.O=C(O)C(=O)O (stereo not drawn),-72.9
7,Cc1nc2ccc(NC(=O)[C@@H](NC(=O)c3c(F)cccc3F)C(C)C)cc2s1,1.84
8,Cc1ccc(CN2CCN(/N=C/C=C/c3ccccc3[N+](=O)[O-])CC2)cc1,-21.1
9,Cc1cc(C(=O)Nc2cc(C(F)(F)F)ccc2N2CCOCC2)no1,5.97
10,CCOc1ccc(NC(=O)CN(C)CC(=O)Nc2cccc(Cl)c2C)cc1OCC,-10.4
11,O=C(OCc1ccccc1)C1=NNC2C(=O)N(Cc3ccccc3)C(=O)C12 (stereo not drawn),16.2
12,Cc1ccc(OCC(=O)N2CCN(Cc3cccnc3)CC2)cc1.O=C(O)C(=O)O,17.7
13,COc1ccc(C(=O)O)nc1C,5.78
14,Cc1noc(/C=C/c2cccs2)c1S(=O)(=O)N1CCC(C(=O)NCCCN2CCCC(C)C2)CC1 (stereo not drawn),-44.5
15,C[N+]1(C)CCC(OC(=O)C(c2ccccc2)c2ccccc2)CC1.[I-],1.2
16,CN1CCN(C(=O)C2CCCN(S(=O)(=O)c3ccc(Br)cc3)C2)CC1 (stereo not drawn),-5.87
17,OCc1ccccc1N=c1ssnc1Cl,15.9
18,CCOc1cc2[nH]c(=O)n(Cc3ccc(C(=O)NCCCN4CCCC4=O)cc3)c(=O)c2cc1OCC,16.2
19,CCC(C)(C)n1nnnc1C(c1ccc(C)cc1)N1CCCC1.Cl (stereo not drawn),-11.7
20,O=C(O)CC1S/C(=N\N=C/c2ccccc2)N(c2ccc(O)cc2)C1=O (stereo not drawn),13.4
21,O=C(c1ccccn1)C1CCCN(Cc2nc(Cc3cccc(F)c3)no2)C1 (stereo not drawn),-5.63
22,CCC(C)c1ccc2oc(-c3ccc(NC(=O)c4ncn[nH]4)cc3)nc2c1 (stereo not drawn),-1.89

row,Compound,"hERG current change (%, negative = inhibition) at 10uM [%]"
1,CC12CC3CC(C)(C1)CC(C(=O)NCc1cccnc1)(C3)C2,-11.6
2,Cc1ccc(CN2CCN(Cc3ccc(O)cc3)CC2CCO)o1 (stereo not drawn),-7.85
3,CCN1CCN(Cc2ccc(OC(F)(F)F)cc2)CC1,-26.6
4,Cc1ccc(OC(=O)c2cncc(Br)c2)c(C)c1,16
5,CCCCCn1nc(C(=O)N2CCc3ccccc32)c2ccccc2c1=O,-3.43
6,O=C(OCC(=O)N1CCN(C(=O)c2ccco2)CC1)c1cc(S(=O)(=O)Nc2ccc(Cl)cc2)ccc1O,-64.6
7,CSc1nc(-c2ccccc2)nc(N2CCCC2)c1C(C)=O,-10.8
8,O=C(c1cccs1)N(Cc1cccc(Cl)c1)C1CCS(=O)(=O)C1 (stereo not drawn),-52
9,CN1CCN(CCCNC(=O)c2cc3c(-c4ccc(Cl)cc4)nn(C)c3s2)CC1,-40.1
10,Cc1ccc(OC(C)C(=O)Nc2cc(C)on2)cc1 (stereo not drawn),2.53
11,Cc1ccccc1CNC(=O)CCC(=O)N1CCOc2ccccc21,7.41
12,Cc1ccc(C2CC(c3ccc(NS(C)(=O)=O)cc3)=NN2C(=O)c2ccco2)cc1 (stereo not drawn),-78.5
13,Cc1cccc(OC2CCN(Cc3c(C(=O)N4CCCC4)nc4ccccn34)CC2)c1,-59.4
14,N#Cc1ccc(CSc2nnc(-c3ccccc3)n2Cc2ccco2)cc1,-26.8
15,C=CCn1c(SCc2cccc(OC)c2)nnc1-c1ccncc1,-15.5
16,CCS(=O)(=O)c1nc(S(=O)(=O)c2ccc(Cl)cc2)c(N2CCCC2)s1,10.5
17,CCOCc1[nH]c(=S)[nH]c(=O)c1Cc1ccc(OC(C)C)cc1,-58.8
18,Cc1ccc(/C=C/C(=O)N2CC(=O)Nc3ccccc32)o1,-24.2
19,CCC(C)NC(=O)Cn1cc2c(n1)CCC(C)C2 (stereo not drawn),13.8
20,COc1ccc(OCC(=O)Nc2ccc(C(=O)Nc3ccccc3C(=O)O)cc2)cc1,23.2
21,O=C(NNC(=S)NC(=O)c1ccccc1[N+](=O)[O-])c1ccccc1[N+](=O)[O-],15.1
